Source: PubChem (Bradner/Qi Labs at DFCI)
Many of the other results were omitted from the sample, so hits are more common in it than they were.
CBX7 inh = blocks human CBX7 binding to H3K27me3 peptide; normalised signal (fraction of DMSO) (test concentration not listed); actives 1.1% (n = 66,000); AlphaScreen His6-CBX7 / biotin-H3K27me3 peptide binding; hits give low values; O95931; in the data active = normalised signal below about 0.5
Target sequence (O95931 whole entry, looked up): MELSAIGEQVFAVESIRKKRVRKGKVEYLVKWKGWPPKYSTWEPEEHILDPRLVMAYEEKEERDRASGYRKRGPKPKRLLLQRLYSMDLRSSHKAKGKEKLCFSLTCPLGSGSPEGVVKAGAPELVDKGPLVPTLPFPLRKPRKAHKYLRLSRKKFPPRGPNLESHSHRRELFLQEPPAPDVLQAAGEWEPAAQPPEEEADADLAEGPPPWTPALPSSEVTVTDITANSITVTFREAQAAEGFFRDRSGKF
* hit, by the source's call; ! = not confirmed by another sample.

SMILES	CBX7 inh
N#Cc1nc(COc2ccc(Cl)cc2)oc1NCCCn1ccnc1	0.9
CCCN1CCN(C(=O)C2CCCN(c3nc4ccc(OCC)cc4s3)C2)CC1 (stereo not drawn)	0.29*
CCCCn1cnc2cc(NCc3cccc(OC)c3)ccc21	0.36*
CC(C)(C)C(=O)NCc1nc2ccccc2n1Cc1c(F)cccc1Cl	1.2
Cc1c(C(=O)NCc2ccccn2)oc2ccc(S(=O)(=O)N3CCC4(CC3)OCCO4)cc12	0.43*
COC(CNC(=O)c1csc2c1CCCC2)OC	1.2
CCc1nnc(NC(=O)c2ccc(S(=O)(=O)N(CC)Cc3ccccc3)cc2)o1	0.76
CN(c1ccccc1)S(=O)(=O)c1ccc(C(=O)Nc2nc(-c3ccccn3)cs2)cc1	0.17*
Cc1ccccc1-c1nc(CS(=O)(=O)CC(=O)N2CCCCC2)c(C)o1	0.99
COc1ccc(NC(=O)C2CCCN(S(=O)(=O)c3c(C)noc3C)C2)cc1OC (stereo not drawn)	0.9
Cc1nccc2[nH]c(=O)c(C(=O)NCCN(CC(C)C)CC(C)C)cc12	1.1
COCCNC(=O)C(=O)NCc1ccncc1	1.1
CCOC(=O)c1cnc2ccc(C)cc2c1Nc1ccc(N(CC)CC)cc1	0.42*
CC(=O)N1CCN(c2nc(-c3ccccc3)c3cc(C)ccc3n2)CC1	1.1
Cc1ccc(NC(=O)C2c3ccccc3C(=O)N3CCc4ccccc4C23)nc1 (stereo not drawn)	0.3*
O=C(CSc1nccn1-c1ccc(F)cc1)NCc1ccccc1	1.1
Cc1cccc(OCCCCn2c(CCCO)nc3ccccc32)c1	0.67
COc1ccc(-c2nnc(NC(=O)c3ccc(S(=O)(=O)N(C)c4ccccc4)cc3)o2)cc1	0.94
Cc1oc(-c2cccc(Cl)c2)nc1CN1CCC(C(=O)NCCCSC2CCCCC2)CC1	1.4
Cc1cccc(Nc2nc(-c3sc(N)nc3C)cs2)c1	0.48*
Cc1ccc(S(=O)(=O)N2CCN(c3ccc4nnc(-c5ccccc5)n4n3)CC2)cc1	0.7
O=C(CN1C(=O)CSc2ccccc21)NCC1CCCO1 (stereo not drawn)	0.86
CN(c1ccccc1)S(=O)(=O)c1ccc(C(=O)Nc2nnc(-c3cccs3)o2)cc1	0.98
Brc1ccc(CNc2ccc3c(c2)ncn3-c2ccccc2)cc1	0.24*
Clc1ccc(-c2csc(Nc3ccc(Br)cc3)n2)cc1	0.7
SMILES	CBX7 inh
CN(C)CCCNC(=O)c1ccc(-c2nn(C)c(=O)c3ccccc23)cc1	0.94
CCc1cc(Br)ccc1-n1nc(-c2ccc(Cl)cc2)cc1-c1ccc(Cl)cc1	0.99
COc1ccc(CCNC(=O)C2CCN(S(=O)(=O)c3cccc4cccnc34)CC2)cc1OC	1
CCCN1CCN(CCCNC(=O)COc2ccc3c(c2)C(=O)CC(C)(C)O3)CC1	0.52
Cc1ccc(Nc2c(-c3ccc(C)cc3)nc3ccccn23)cc1	1.3
COc1ccc(C(=O)c2cn(Cc3ccc(Cl)cc3)c3ccccc3c2=O)cc1	0.62
CC(C)CN(CCCNC(=O)Cn1nc(-c2ccc(Cl)cc2)ccc1=O)CC(C)C	0.98
CC(=O)c1cccc(Nc2nc(-c3cccs3)cs2)c1	0.86
CC(=O)Nc1nc(C)c(-c2csc(Nc3ccc(Br)cc3)n2)s1	0.96
Cc1ccc(Cn2cc(CCC(=O)NCc3ccccn3)c3ccccc32)cc1	0.56
Cc1cc2cc(CCNC(=O)c3ccc4c(c3)OCO4)c(=O)[nH]c2cc1C	0.91
Cc1ccccc1NC(=O)c1ccc(F)c(S(=O)(=O)N2CCN(c3ccccc3)CC2)c1	0.99
CC(C)Oc1ccc(C2CC(=O)Nc3cc4c(cc32)OCCO4)cc1 (stereo not drawn)	0.8
COCCN(CCOC)S(=O)(=O)c1ccc(C(=O)Nc2nnc(-c3ccc(F)cc3)o2)cc1	0.025*
COc1ccccc1OCCSc1nc2ccccc2n1CCOc1ccccc1OC	0.94
COc1cccc(-n2ccnc2SCC(=O)Nc2nc3ccccc3s2)c1	1.2
COCCN(CCOC)S(=O)(=O)c1ccc(C(=O)Nc2nnc(-c3ccc(OC)cc3)o2)cc1	0.79
COc1ccc(CCNC(=O)[C@@H](c2ccccc2)N2Cc3ccccc3C2=O)cc1OC	1
CC1CCN(C(=O)CSc2nnc(CNC(=O)c3cccs3)o2)CC1	1
CCC1CCCCN1S(=O)(=O)c1ccc(C(=O)Nc2nnc(-c3cccs3)o2)cc1 (stereo not drawn)	0.91
Cc1ccn2c(Nc3ccccc3)c(-c3ccsc3)nc2c1	1
CCn1cnc2cc(NCc3ccc(Cl)cc3Cl)ccc21	0.85
COc1ccc(CSc2cccc3cccnc23)cc1[N+](=O)[O-]	0.85
CCn1cnc2cc(NCc3ccccc3Cl)ccc21	0.84
CCOC(=O)c1cnc2cc(C(F)(F)F)ccc2c1N1CCN(c2ccc(OC)cc2)CC1	0.92
SMILES	CBX7 inh
COC(=O)c1c[nH]n2c(NC3CCCC3)c(-c3cccc(OC)c3)nc12	0.38*
Cc1nc2c(C(=O)NC3CCC(C)CC3)c[nH]n2c(=O)c1Cc1ccccc1F (stereo not drawn)	1.1
Cc1cccc(C(=O)Nc2ccc3oc(-c4ccc(Cl)cc4Cl)nc3c2)c1	1.1
COc1ccccc1CNC(=O)CCc1c(C)nc2c(-c3ccccc3)c(C)nn2c1C	1
CC(NC(=O)C1CCN(C(=O)c2cc3sccc3n2C)CC1)c1ccc2c(c1)OCCO2 (stereo not drawn)	1.2
COCCn1c(=O)[nH]c2cc(C(=O)NCc3ccccn3)ccc2c1=O	0.88
O=C(NCCCn1ccnc1)C(O)(c1ccccc1)c1ccccc1	1
Cc1ccc(-c2noc(CCC(=O)NC(C)CCc3ccccc3)n2)cc1 (stereo not drawn)	1.1
Cc1cccc2nc(CN3C(=O)c4ccccc4C3=O)cn12	1.1
CCc1nc(SCc2ccc(Cl)cc2Cl)c(C#N)c2c1CCCC2	1.4
O=C(Nc1cnn(Cc2ccc(F)cc2)c1)c1cc(-c2ccc3c(c2)OCO3)on1	1
COc1ccc(N2CCN(C3CC(=O)N(c4cccc(Cl)c4)C3=O)CC2)cc1 (stereo not drawn)	1.1
COc1ccccc1-c1nnc(NC(=O)c2ccc(S(=O)(=O)N3CCC(C)CC3)cc2)o1	0.85
NC(=O)C1CCN(CC(=O)Nc2c3c(nc4ccccc24)CCC3)CC1	1.3
COc1ccc(C(=O)Nc2nnc(-c3ccccc3)o2)cc1OC	0.61
O=C(Nc1nnc(-c2ccccc2)o1)c1ccc(F)c(S(=O)(=O)N2CCOCC2)c1	0.12*!
CSCC[C@@H](C(=O)Nc1ccc2c(c1)OCO2)N1Cc2ccccc2C1=O	0.62
Cc1nc(N)sc1-c1csc(Nc2ncccn2)n1	0.69
COc1ccccc1CNc1ccc2c(c1)ncn2-c1ccc(C)cc1	0.22*
Cc1cccn2c(Nc3ccc(C(C)C)cc3)c(-c3ccccn3)nc12	0.26*
Cc1cc(C)n(Cc2ccc(F)cc2)c(=O)c1C#N	1.1
CCN(c1ccccc1)S(=O)(=O)c1ccc(C(=O)Nc2nnc(C)o2)cc1	0.052*
COc1ccc(C(=O)NCc2nnc(SCC(=O)Nc3cc(C)on3)o2)cc1OC	0.96
